From PubChem BioAssay (EPA / NIEHS) come the findings set out here.

A short description of assay [1]: CCTE_Shafer_MEA_acute_spike_number: CCTE's Neural Acute Assay for Total Number of Spikes, Shafer Lab (AID 2284008).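 Note: curve fitted for decrease in spike count so AC50 reflects inhibitors.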 The essentials: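 Rat primary cortical neurons on 48-well MEA plates, DIV 13 or 15, at 37 C. 40 min baseline then 40 min with compound (0.03-40 uM); spikes detected at 8x rms noise, expressed as percent change from baseline.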
Assay [2] in a line: CCTE_Shafer_MEA_acute_firing_rate_mean: CCTE's Neural Acute Assay for Mean Firing Rate, Shafer Lab (AID 2284009).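 Note: analyzed for loss of signal so actives lower firing rate relative to DMSO.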 In short, it runs like this:
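Percent change in well-mean firing rate was derived from extracellular spikes detected at 8x rms noise (300-5000 Hz band-pass) before and after a 40-min compound exposure. Cultures were primary rat cortical neurons, tested at 0.03-40 uM.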

The nature of assay [3]: CCTE_Shafer_MEA_acute_burst_number: CCTE's Neural Acute Assay for Single-Electrode Bursts, Shafer Lab (AID 2284013). In short, it runs like this: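 Spontaneous network activity of primary rat cortical neurons was recorded extracellularly on microelectrode arrays at 37 C, with 40-min periods before and during exposure to 0.03-40 uM compound on DIV 13 or 15.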
Assay [4] can be described thus: CCTE_Shafer_MEA_acute_burst_duration_mean: CCTE's Neural Acute Assay for Mean Burst Duration, Shafer Lab (AID 2284014).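 Note: hits are decreases in mean burst duration relative to DMSO controls.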 The essentials: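 Read-out is the per-well percent change in mean burst duration (first to last spike within a single-electrode burst) between 40-min recordings before and after compound. Cultures were primary rat cortical neurons on MEAs, dosed at 0.03-40 uM on DIV 13 or 15.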

The nature of assay [5]: CCTE_Shafer_MEA_acute_per_burst_spike_number_mean: CCTE's Neural Acute Assay for Average Number of Spikes Per Burst, Shafer Lab (AID 2284015).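 Note: hits are decreases in mean spikes per burst versus baseline.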 The essentials: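 We recorded spontaneous network firing of rat cortical neurons for 40 min before and 40 min during exposure to compound at 0.03-40 uM, at 37 C. Spikes were detected adaptively at 8x rms noise, and the change in average spikes per burst was fitted against DMSO.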

A short description of assay [6]: CCTE_Shafer_MEA_acute_interburst_interval_mean: CCTE's Neural Acute Assay for Mean Interburst Interval, Shafer Lab (AID 2284016).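 Note: percent change of mean interburst interval versus each well's own pre-dose baseline; curves fitted for decrease in interburst interval relative to DMSO.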 The essentials:
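MEA recording of spontaneous network bursting in primary rat cortical cultures; mean interburst interval was compared before and after a 40-min compound exposure (0.03-40 uM) and expressed as percent change, relative to DMSO.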

Assay [7] can be described thus: CCTE_Shafer_MEA_acute_burst_percentage_mean: CCTE's Neural Acute Assay for Percentage of Spikes in a Burst, Shafer Lab (AID 2284017).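 Note: curve fitted for loss of signal so potency reflects decreased burst percentage.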 In short, it runs like this:
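Compounds were tested at 0.03-40 uM on primary rat cortical neuron networks grown over microelectrodes, with at least three wells per compound. Spontaneous firing was recorded for 40 min before and 40 min after dosing, and the change in burst percentage was computed per well.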

Assay [8] is described as follows: CCTE_Shafer_MEA_acute_burst_percentage_std: CCTE's Neural Acute Assay for Standard Deviation of Burst Percentage, Shafer Lab (AID 2284018).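 Note: fitted in the negative direction so actives lower burst percentage SD.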 In short, it runs like this: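 Value is percent change from baseline in the across-electrode SD of spikes-in-bursts percentage, wells with >/= 10 active electrodes. Acute 40-min exposure to 0.03-40 uM on DIV 13 or 15 rat cortical cultures, recorded at 37 C after 40-min baseline.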

A short description of assay [9]: CCTE_Shafer_MEA_acute_per_network_burst_spike_number_mean: CCTE's Neural Acute Assay for Average Number of Spikes in a Network Burst, Shafer Lab (AID 2284019).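 Note: curve fitted for loss of signal so actives reduce spikes per network burst.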 In short, it runs like this:
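Read-out is mean spike count per network burst, taken as percent change between a 40-min pre-exposure and a 40-min post-exposure recording per well. Rat primary cortical neurons on MEAs at 37 C, DIV 13 or 15; compounds at 0.03-40 uM.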

Assay [10] is described as follows: CCTE_Harrill_HTTr_Viability_MCF7: CCTE's 6-hour Cell Viability Assessment for the High-Throughput Transcriptomics (HTTr) Platform, in MCF-7 cells cultured in DMEM + 10% fetal bovine serum, Harrill Lab (AID 2284010). In short, it runs like this: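 Cells were dosed with chemicals in an eight-point dilution series, imaged 6 hours later for propidium iodide uptake, and the endpoint was analyzed by bidirectional fitting against DMSO as negative control.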

A short description of assay [11]: CCTE_Harrill_HTTr_Apoptosis_MCF7: CCTE's 6-hour Apoptosis Assessment for the High-Throughput Transcriptomics (HTTr) Platform, in MCF-7 cells cultured in DMEM + 10% fetal bovine serum, Harrill Lab (AID 2284011). In short, it runs like this:
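MCF-7 cells in DMEM + 10% FBS exposed 6 h to chemicals over an eight-point dilution series. Caspase-3/7 activation imaged by high-content CellEvent Green staining; fitted bidirectionally versus DMSO.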

A short description of assay [12]: CCTE_Harrill_HTTr_CellCount_MCF7: CCTE's Cell Proliferation Assessment for the High-Throughput Transcriptomics (HTTr) Platform, Harrill Lab (AID 2284012; active = hit-call score of the fitted dose curve at least 0.9, where 1 is the maximum;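 note: count of Hoechst-stained nuclei per well by high-content imaging in MCF-7 cells; cells exposed to compound for six hours; intended direction is loss of nuclei count meaning fewer cells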). The essentials:
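Chemicals in eight-point dilution series are added to MCF-7 cells for six hours, nuclei are stained with Hoechst and imaged, and per-well nuclei counts are fitted in both directions relative to DMSO controls.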

Molecules are shown by their SMILES. Inconclusive results are not listed. Activity calls are given as the source filed them. Rule for the calls, unless noted: active = hit-call score of the fitted dose curve at least 0.9, where 1 is the maximum; inactive = score below 0.9.

On to `CCCCCCC(CO)CCCC` (configuration not stated), for which the AC50 is 5.36 µM (active) in [1]; 5.36 µM (active) in assay [2]; 15 µM (active) in [6]; 4.14 µM (active) in [7]; 0.0509 µM (active) in assay [9]. Further, the call in [3], in assay [4], in assay [5] and in [8] was inactive.

Consider `CC=Cc1ccc(OC)c(OC)c1`, for which, in assay [10], the result was inactive.

Turning to `CCCSc1ccc2nc(NC(=O)OC)[nH]c2c1`, the outcome in [10] and in assay [11] was inactive.

`CS(=O)(=O)OCCCCOS(C)(=O)=O`: the outcome in assay [10], in [11] and in assay [12] was inactive.

Take `CCC(C)=O`: the result in assay [10], in [11] and in assay [12] was inactive.

Take `CS(C)=O`: the outcome in assay [10] and in assay [11] was inactive.

For the compound `CC(C)(C)C1=CC(=O)C(C(C)(C)C)=CC1=O`, the result in assay [10], in [11] and in assay [12] was inactive.

As to `C=C(C)[C@@H]1CC=C(C)C(=O)C1`, the outcome in [10] and in assay [11] was inactive.

As for `CCC1(c2ccccc2)C(=O)NCNC1=O`, the outcome in assay [10], in assay [11] and in [12] was inactive.

With `CC(C)c1ccccc1O`, the result in assay [10] and in [12] was inactive.

Regarding `CCCCC1(COC(=O)CCC(=O)O)C(=O)N(c2ccccc2)N(c2ccccc2)C1=O`, the outcome in [10] and in [12] was inactive.

On to `CC(O)C1CCCCC1` (configuration not stated), for which the outcome in [10] and in assay [12] was inactive.

Consider `OCC#CCO`, for which the outcome in assay [10] and in assay [12] was inactive.

Consider `O=[N+]([O-])c1cccc(Cl)c1`, for which the result in [10] and in assay [12] was inactive.

Regarding `Cc1[nH]c(=O)c(C#N)cc1-c1ccncc1`, the result in assay [10], in assay [11] and in [12] was inactive.

As for `CC(C)C[C@H](NC(=O)OCC1c2ccccc2-c2ccccc21)C(=O)O`, the outcome in [10], in [11] and in assay [12] was inactive.

In the case of `Cc1ccc(S(N)(=O)=O)cc1`, the outcome in [10] and in [12] was inactive.

For the compound `COc1ccc(COC(C)=O)cc1`, the result in [10] and in assay [12] was inactive.

Turning to `COC(=O)Nc1ccc(Cl)c(Cl)c1`, the result in assay [10], in assay [11] and in [12] was inactive.

With `Cc1ccc(N)c(S(=O)(=O)O)c1`, the result in assay [10], in assay [11] and in [12] was inactive.

In the case of `CC1(C)COCN1`, the outcome in [10] and in [12] was inactive.

Take `CN1C(=O)c2ccccc2C1=O`: the result in assay [10], in [11] and in assay [12] was inactive.

As to `CC(=O)CC(=O)Nc1ccccc1`, the result in [10], in [11] and in [12] was inactive.

On to `CCCCCCCCCC(=O)OC`, for which the outcome in assay [10] and in assay [12] was inactive.

Regarding `O=c1c(O)c(-c2ccc(O)cc2)oc2cc(O)cc(O)c12`, the result in assay [10] and in [12] was inactive.

On to `C=C(C)[C@H]1CC=C(C)C(=O)C1`, for which the outcome in assay [10], in [11] and in assay [12] was inactive.

On to `O=C(O)c1ccc(O)cc1`, for which the result in assay [10], in assay [11] and in [12] was inactive.

For `CN(C)CCOc1ccc(/C(=C(/CCCl)c2ccccc2)c2ccccc2)cc1`, the figures for the AC50 in assay [10] and in assay [11] were 68.7 µM (active) and 50 µM (active), respectively. Also, the compound was called inactive in assay [12].

With `CC(C)(CO)[C@@H](O)C(=O)NCCC(=O)O`, the result in assay [10] and in assay [12] was inactive.

As for `CN(C)CCOC(C)(c1ccccc1)c1ccccn1` (configuration not stated), the result in assay [10] and in assay [12] was inactive.

As to `c1ccc(Oc2ccccc2)cc1`, the result in assay [10], in assay [11] and in assay [12] was inactive.

Regarding `OC[C@H]1O[C@@H](Oc2ccc(O)cc2)[C@H](O)[C@@H](O)[C@@H]1O`, the result in [10] and in assay [12] was inactive.

For the compound `CC(C)(C)c1ccc(C(=O)O)cc1`, the outcome in [10], in assay [11] and in assay [12] was inactive.

As to `O=C(c1ccccc1)C(O)c1ccccc1` (configuration not stated), the outcome in assay [10], in assay [11] and in assay [12] was inactive.

On to `c1ccc(CCc2ccccc2)cc1`, for which the result in [10] and in assay [12] was inactive.

In the case of `ON=C1CCCCC1`, the outcome in assay [10], in [11] and in assay [12] was inactive.

With `O=C(O)CCCCCCCCCCCC(=O)O`, the outcome in assay [10] and in assay [12] was inactive.

For `CC(C)(C)CC(C)(C)c1ccc(OCCOCC[N+](C)(C)Cc2ccccc2)cc1`, the result in [10] and in assay [12] was inactive.

With `Clc1cc(Cl)c(-c2c(Cl)c(Cl)cc(Cl)c2Cl)cc1Cl`, the outcome in assay [10] and in assay [12] was inactive.

With `COc1ccc(CCN2CCC(Nc3nc4ccccc4n3Cc3ccc(F)cc3)CC2)cc1`, the AC50 in assay [10] is 76.2 µM (active); in assay [12] it was 79.2 µM (active). Moreover, in assay [11], the result was inactive.

On to `CCCCCCOC(=O)CCC`, for which the result in assay [10] and in assay [12] was inactive.

Turning to `CS(=O)(=O)c1ccc(C2=C(c3ccccc3)C(=O)OC2)cc1`, the outcome in [10], in assay [11] and in assay [12] was inactive.

Turning to `CS(=O)(=O)c1ccc(Cl)cc1`, the outcome in assay [10] and in assay [12] was inactive.

On to `CCCC(=O)OCCc1ccccc1`, for which the result in assay [10] and in assay [12] was inactive.

On to `C[C@@H]1CCN(C(=O)[C@H](CCCN=C(N)N)NS(=O)(=O)c2cccc3c2NC[C@H](C)C3)[C@@H](C(=O)O)C1`, for which the outcome in assay [10], in assay [11] and in assay [12] was inactive.

Take `C1=CC2C3C=CC(C3)C2C1` (configuration not stated): the result in assay [10] and in [12] was inactive.

For the compound `Clc1ccc(C(c2ccccc2Cl)C(Cl)Cl)cc1` (configuration not stated), the outcome in assay [10] and in assay [12] was inactive.

On to `CCCCCc1ccco1`, for which the outcome in assay [10] and in assay [12] was inactive.

By AC50 is commonly meant the concentration giving half of the maximal activity seen.
